Among the data in ChEMBL document CHEMBL2218924, “A broad activity screen in support of a chemogenomic map for kinase signalling research and drug discovery” (Biochem J, 2013) are residual activity values, retold here.

The target in experiment [1] is T1, cGMP-dependent protein kinase 1 (Homo sapiens) (UniProt Q13976).
T1 sequence (whole entry): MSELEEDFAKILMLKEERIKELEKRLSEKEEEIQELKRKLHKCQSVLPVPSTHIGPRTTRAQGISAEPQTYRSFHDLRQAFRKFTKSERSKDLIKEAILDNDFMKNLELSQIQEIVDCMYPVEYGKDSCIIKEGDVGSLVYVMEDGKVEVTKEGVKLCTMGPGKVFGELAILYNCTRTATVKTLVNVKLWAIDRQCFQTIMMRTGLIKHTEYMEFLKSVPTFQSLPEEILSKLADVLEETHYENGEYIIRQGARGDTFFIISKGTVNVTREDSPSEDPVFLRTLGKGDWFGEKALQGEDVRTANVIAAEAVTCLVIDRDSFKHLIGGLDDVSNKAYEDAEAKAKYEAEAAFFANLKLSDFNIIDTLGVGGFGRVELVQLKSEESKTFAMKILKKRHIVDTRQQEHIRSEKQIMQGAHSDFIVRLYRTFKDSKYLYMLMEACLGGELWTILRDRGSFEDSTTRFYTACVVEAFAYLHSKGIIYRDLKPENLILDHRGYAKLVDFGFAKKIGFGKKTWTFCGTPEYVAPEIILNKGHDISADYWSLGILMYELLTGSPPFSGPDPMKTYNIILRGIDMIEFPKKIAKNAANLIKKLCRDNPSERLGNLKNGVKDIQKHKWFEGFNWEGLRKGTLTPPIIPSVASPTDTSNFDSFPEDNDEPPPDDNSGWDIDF
The following applies: at 1 µM.

The target of experiment [2] is T1, cGMP-dependent protein kinase 1 (Homo sapiens). The conditions noted are these: at 10 µM.
Experiment [3] shares this target. The following applies: at 1 µM. The source holds these as a separate data set.
Experiment [4] has the same target. The following applies: at 10 µM. The source holds these as a separate data set.
Experiment [5] addresses T2, MAP kinase-activated protein kinase 5 (Homo sapiens) (UniProt Q8IW41).
T2 sequence (whole entry): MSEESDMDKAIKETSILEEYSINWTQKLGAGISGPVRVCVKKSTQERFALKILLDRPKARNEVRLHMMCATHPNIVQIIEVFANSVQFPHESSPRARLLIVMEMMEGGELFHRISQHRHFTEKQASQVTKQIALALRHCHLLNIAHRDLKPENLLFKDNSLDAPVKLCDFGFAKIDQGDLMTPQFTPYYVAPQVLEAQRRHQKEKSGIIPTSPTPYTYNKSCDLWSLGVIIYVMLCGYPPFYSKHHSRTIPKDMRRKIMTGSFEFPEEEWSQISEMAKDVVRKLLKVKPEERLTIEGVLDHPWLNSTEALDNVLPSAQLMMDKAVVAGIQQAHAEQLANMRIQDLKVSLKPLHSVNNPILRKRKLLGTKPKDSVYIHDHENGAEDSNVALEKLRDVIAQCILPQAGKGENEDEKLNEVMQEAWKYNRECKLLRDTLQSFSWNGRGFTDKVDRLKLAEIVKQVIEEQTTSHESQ
The conditions noted are these: at 1 µM.

Experiment [6] has as its target T2, MAP kinase-activated protein kinase 5 (Homo sapiens). The conditions noted are these: at 10 µM.
The target in experiment [7] is Serine/threonine-protein kinase N2 (Homo sapiens) (UniProt Q16513). The conditions noted are these: at 1 µM.
For experiment [8] the target is unchanged. The following applies: at 10 µM.
Experiment [9] deals with Tyrosine-protein kinase FRK (Homo sapiens) (UniProt P42685). The conditions noted are these: at 1 µM.
For experiment [10] the target is unchanged. The conditions noted are these: at 10 µM.
The target in experiment [11] is T3, Phosphorylase b kinase gamma catalytic chain, liver/testis isoform (Homo sapiens) (UniProt P15735).
T3 sequence (whole entry): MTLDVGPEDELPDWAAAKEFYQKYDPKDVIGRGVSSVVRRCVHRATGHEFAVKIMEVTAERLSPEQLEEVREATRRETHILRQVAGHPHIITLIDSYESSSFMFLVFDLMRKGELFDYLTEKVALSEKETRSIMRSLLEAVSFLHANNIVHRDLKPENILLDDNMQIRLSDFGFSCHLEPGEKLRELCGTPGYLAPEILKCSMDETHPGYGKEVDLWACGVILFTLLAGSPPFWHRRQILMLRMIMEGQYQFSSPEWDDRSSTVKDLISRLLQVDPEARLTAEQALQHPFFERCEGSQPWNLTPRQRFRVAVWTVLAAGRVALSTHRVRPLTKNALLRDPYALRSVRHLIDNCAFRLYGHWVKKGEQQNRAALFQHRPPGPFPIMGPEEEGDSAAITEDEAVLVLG
The following applies: at 10 µM.

The target in experiment [12] is Serine/threonine-protein kinase pim-1 (Homo sapiens) (UniProt P11309). The following applies: at 1 µM.
For experiment [13] the target is unchanged. The following applies: at 10 µM.
The target in experiment [14] is Serine/threonine-protein kinase pim-2 (Homo sapiens) (UniProt Q9P1W9). The following applies: at 1 µM.
For experiment [15] the target is unchanged. The following applies: at 10 µM.
Experiment [16] deals with Serine/threonine-protein kinase pim-3 (Homo sapiens) (UniProt Q86V86). The conditions noted are these: at 1 µM.
Experiment [17] has the same target. The following applies: at 10 µM.
Experiment [18] concerns the target Serine/threonine-protein kinase PLK1 (Homo sapiens) (UniProt P53350). The conditions noted are these: at 1 µM.
The target is the same in experiment [19]. The following applies: at 10 µM.
The target in experiment [20] is T3, Phosphorylase b kinase gamma catalytic chain, liver/testis isoform (Homo sapiens). The conditions noted are these: at 1 µM.

Structures are written as SMILES.

Sequence of Tyrosine-protein kinase FRK (Homo sapiens) (P42685 whole entry): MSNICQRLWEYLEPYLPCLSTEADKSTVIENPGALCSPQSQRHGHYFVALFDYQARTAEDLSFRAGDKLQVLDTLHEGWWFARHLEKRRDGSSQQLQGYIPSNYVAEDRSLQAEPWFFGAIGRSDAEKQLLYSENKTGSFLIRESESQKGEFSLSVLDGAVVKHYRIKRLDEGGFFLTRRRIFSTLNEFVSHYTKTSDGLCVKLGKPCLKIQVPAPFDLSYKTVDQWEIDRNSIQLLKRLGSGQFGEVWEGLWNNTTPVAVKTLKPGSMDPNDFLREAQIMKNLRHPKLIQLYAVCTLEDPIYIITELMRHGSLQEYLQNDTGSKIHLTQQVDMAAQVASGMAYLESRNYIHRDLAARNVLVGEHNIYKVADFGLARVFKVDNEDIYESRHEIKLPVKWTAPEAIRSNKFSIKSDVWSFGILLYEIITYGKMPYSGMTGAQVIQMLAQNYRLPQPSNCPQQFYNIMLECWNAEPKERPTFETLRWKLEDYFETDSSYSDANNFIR
Sequence of Serine/threonine-protein kinase PLK1 (Homo sapiens) (P53350 whole entry): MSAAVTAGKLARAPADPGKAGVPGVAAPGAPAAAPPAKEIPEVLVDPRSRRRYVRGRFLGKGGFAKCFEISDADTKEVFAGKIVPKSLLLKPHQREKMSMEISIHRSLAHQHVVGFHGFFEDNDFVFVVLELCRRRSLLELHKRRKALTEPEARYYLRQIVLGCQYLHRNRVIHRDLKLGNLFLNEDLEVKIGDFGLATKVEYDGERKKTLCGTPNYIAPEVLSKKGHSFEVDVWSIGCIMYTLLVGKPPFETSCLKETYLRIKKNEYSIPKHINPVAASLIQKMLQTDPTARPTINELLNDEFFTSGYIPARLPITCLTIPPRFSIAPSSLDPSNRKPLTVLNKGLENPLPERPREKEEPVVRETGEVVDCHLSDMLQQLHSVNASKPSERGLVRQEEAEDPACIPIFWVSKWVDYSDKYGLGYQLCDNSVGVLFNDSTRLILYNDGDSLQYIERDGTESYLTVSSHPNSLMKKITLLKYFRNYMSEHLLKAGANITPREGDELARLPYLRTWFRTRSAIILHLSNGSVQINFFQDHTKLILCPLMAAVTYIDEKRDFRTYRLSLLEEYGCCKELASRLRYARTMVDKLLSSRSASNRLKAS
Sequence of Serine/threonine-protein kinase N2 (Homo sapiens) (Q16513 whole entry, looked up): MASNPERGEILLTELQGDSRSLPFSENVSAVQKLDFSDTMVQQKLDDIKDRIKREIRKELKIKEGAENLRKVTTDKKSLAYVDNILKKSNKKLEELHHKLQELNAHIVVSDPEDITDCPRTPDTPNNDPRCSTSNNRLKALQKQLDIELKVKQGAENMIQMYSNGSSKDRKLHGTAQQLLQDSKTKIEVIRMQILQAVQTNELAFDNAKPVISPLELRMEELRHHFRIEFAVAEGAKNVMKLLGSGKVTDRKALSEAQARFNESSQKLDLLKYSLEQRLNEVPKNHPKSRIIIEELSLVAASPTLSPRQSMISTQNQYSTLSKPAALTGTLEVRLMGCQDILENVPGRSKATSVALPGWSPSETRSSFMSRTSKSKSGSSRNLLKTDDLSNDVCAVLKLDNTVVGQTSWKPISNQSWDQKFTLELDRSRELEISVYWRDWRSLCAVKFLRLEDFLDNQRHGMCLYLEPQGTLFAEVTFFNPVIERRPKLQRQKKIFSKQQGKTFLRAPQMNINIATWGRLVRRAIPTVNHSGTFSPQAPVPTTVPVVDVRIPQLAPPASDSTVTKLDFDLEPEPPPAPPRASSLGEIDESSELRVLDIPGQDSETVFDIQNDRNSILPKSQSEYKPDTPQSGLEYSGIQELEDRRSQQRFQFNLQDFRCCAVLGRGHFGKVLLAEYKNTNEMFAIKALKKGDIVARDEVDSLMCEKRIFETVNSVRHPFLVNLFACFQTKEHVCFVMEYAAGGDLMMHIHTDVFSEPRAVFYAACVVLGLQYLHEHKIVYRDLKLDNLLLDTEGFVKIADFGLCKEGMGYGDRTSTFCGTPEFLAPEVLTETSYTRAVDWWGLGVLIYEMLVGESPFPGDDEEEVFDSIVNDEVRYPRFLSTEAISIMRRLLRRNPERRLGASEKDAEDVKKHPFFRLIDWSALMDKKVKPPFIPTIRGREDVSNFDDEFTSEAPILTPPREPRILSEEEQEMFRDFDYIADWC
Sequence of Serine/threonine-protein kinase pim-2 (Homo sapiens) (Q9P1W9 whole entry, looked up): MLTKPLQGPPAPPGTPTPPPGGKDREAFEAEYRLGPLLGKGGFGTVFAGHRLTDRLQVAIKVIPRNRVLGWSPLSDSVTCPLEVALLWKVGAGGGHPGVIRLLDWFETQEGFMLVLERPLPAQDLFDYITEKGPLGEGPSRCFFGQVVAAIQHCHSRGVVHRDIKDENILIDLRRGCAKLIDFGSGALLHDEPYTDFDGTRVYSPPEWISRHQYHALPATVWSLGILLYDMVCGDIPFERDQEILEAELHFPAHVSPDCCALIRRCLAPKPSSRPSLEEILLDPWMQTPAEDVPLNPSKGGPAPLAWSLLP
Sequence of Serine/threonine-protein kinase pim-1 (Homo sapiens) (P11309 whole entry, looked up): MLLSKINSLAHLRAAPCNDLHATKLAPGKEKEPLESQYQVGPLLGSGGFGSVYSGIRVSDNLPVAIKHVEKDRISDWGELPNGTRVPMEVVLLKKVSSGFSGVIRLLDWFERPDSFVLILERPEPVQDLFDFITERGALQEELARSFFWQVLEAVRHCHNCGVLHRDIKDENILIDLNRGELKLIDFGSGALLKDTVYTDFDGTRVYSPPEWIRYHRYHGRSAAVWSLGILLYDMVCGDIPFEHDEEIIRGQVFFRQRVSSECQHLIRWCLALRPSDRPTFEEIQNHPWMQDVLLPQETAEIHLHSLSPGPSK

Turning to `N#C/C(=C(\N)Sc1ccc(N)cc1)c1ccccc1C(F)(F)F`, the residual activity came out at 97% in experiment [1]; 95% in [2]; 100% in experiment [3]; 33% in experiment [4]; 91% in experiment [5]; 90% in experiment [6]. For the same molecule, the residual activity was determined as 68% in [7]; 48% in experiment [8]; 94% in [9]; 95% in experiment [10]; 108% in [11]; 79% in experiment [12]. For the same molecule, the residual activity was 83% in [13]; 130% in experiment [14]; 133% in experiment [15]; 87% in [16]; 84% in experiment [17]; 85% in experiment [18]. Moreover, the residual activity in experiment [19] was 90%.

Regarding `O=C1NC(=O)/C(=C\c2ccc3nccnc3c2)S1`, the residual activity amounted to 125% in experiment [1]; 97% in experiment [2]; 80% in [3]; 62% in experiment [4]; 96% in experiment [5]; 93% in [6]. The residual activity in [7] stood at 103%; in experiment [8], 94%; in [9] it was 110%; in experiment [10] it was 93%; in experiment [20] it was 90%; in experiment [11] it was 50%. Besides, the residual activity in experiment [12] is 42%; in [13] it was 10%; in experiment [14], 75%; in experiment [15], 22%; in [16] it was 61%; in [17], 14%. Moreover, the residual activity in [18] turned out to be 80%; in experiment [19] it was 64%.

As for `Cc1cccc(-c2[nH]c(C(C)(C)C)nc2-c2ccc3c(c2)OCO3)n1`, the residual activity amounted to 92% in [5]; 77% in [6]; 92% in experiment [10]; 103% in [16]; 97% in experiment [17]; 80% in experiment [18]. For the same molecule, the residual activity in experiment [19] was found to be 75%.

Turning to `CO[C@@H]1[C@H](N(C)C(=O)c2ccccc2)C[C@H]2O[C@]1(C)n1c3ccccc3c3c4c(c5c6ccccc6n2c5c31)C(=O)NC4`, the residual activity in experiment [1] amounted to 8%; in experiment [2] it was 4%; in [3], 4%; in experiment [4], 3%; in experiment [5], 102%; in [6] it was 57%. The residual activity in experiment [7] was 2%; in [8], 1%; in [9] it was 33%; in experiment [10], 23%; in [20], 44%; in experiment [11], 29%. Further, the residual activity worked out at 33% in [12]; 16% in [13]; 80% in experiment [14]; 94% in [15]; 93% in [16]; 88% in experiment [17]. The residual activity in experiment [19] was determined as 61%.

As to `COc1cc2ncnc(Nc3ccc(NC(=O)c4ccccc4)cc3)c2cc1OC`, the residual activity came to 105% in experiment [1]; 99% in [2]; 90% in [3]; 105% in experiment [5]; 76% in experiment [6]; 109% in experiment [9]. The residual activity in experiment [10] is 76%; in experiment [20] it was 101%; in [12], 88%; in [13] it was 96%; in experiment [14], 85%; in [16], 107%. In addition, the residual activity is 99% in [17] and 105% in experiment [18].

In the case of `Cc1cc(Nc2nc(-c3ccccc3)nc3ccccc23)n[nH]1`, the residual activity in experiment [1] worked out at 82%; in experiment [2], 39%; in experiment [3], 82%; in experiment [4], 27%; in experiment [8] it was 58%; in experiment [9], 46%. The residual activity in experiment [10] worked out at 8%; in [11] it was 35%; in experiment [12] it was 104%; in experiment [13], 57%; in [14], 126%; in [18] it was 73%. In [19], the residual activity was found to be 40%.

With `N#CCCc1ccc2c(c1)-c1[nH]c3ccc([N+](=O)[O-])cc3c1CC(=O)N2`, the residual activity in experiment [5] was 68%; in [6], 43%; in experiment [7], 57%; in experiment [8], 28%; in experiment [9], 54%; in experiment [10] it was 22%. The residual activity in experiment [13] was 69%; in experiment [14], 120%.

Regarding `Oc1ccc(-c2nc(-c3ccc(F)cc3)c(-c3ccncc3)[nH]2)cc1`, the residual activity was 108% in experiment [1]; 66% in [2]; 108% in [3]; 78% in experiment [4]; 110% in experiment [5]; 80% in experiment [6]. Also, the residual activity in [7] came out at 107%; in [8], 47%; in [9], 65%; in experiment [10], 12%; in experiment [20] it was 107%; in [11], 98%. The residual activity in experiment [12] is 96%; in experiment [13], 91%; in experiment [14], 125%; in experiment [16], 96%; in [17], 92%; in experiment [18], 94%. Besides, the residual activity in experiment [19] is 83%.

`COc1ccc(CNc2nc(N(CCO)CCO)nc3c2ncn3C(C)C)cc1`: the residual activity in experiment [1] came out at 93%; in [2] it was 101%; in experiment [3] it was 109%; in [4], 101%; in experiment [5], 100%; in experiment [6], 102%. Moreover, the residual activity in [7] stood at 104%; in [8], 77%; in [9] it was 95%; in experiment [10], 87%; in experiment [20], 122%; in experiment [11] it was 88%. The residual activity in [12] is 87%; in [13] it was 69%; in experiment [14], 134%; in experiment [15], 130%; in experiment [16], 87%; in experiment [17], 88%. In addition, the residual activity in experiment [18] was 69%; in experiment [19], 58%.

With `O=C(Nc1cccc(Nc2cc(Nc3cccc(C(F)(F)F)c3)ncn2)c1)C1CC1`, the residual activity in experiment [1] was determined as 117%; in [2], 100%; in experiment [3], 81%; in [4], 88%; in experiment [5] it was 110%; in [6], 24%. Besides, the residual activity in experiment [7] amounted to 93%; in experiment [8] it was 93%; in experiment [9] it was 101%; in experiment [10], 73%; in experiment [20], 86%; in experiment [11], 98%. The residual activity in experiment [12] is 112%; in experiment [14], 88%; in experiment [15], 108%; in [16] it was 93%; in [17], 102%; in [18] it was 99%. For the same molecule, the residual activity in [19] amounted to 91%.

As for `CCN(CC)C(=O)c1ccc(Nc2nc(OCC3CCCCC3)c3nc[nH]c3n2)cc1`, the residual activity was determined as 12% in experiment [6]; 66% in experiment [7]; 12% in experiment [8]; 78% in experiment [9]; 38% in [10]; 77% in [12]. Also, the residual activity in [13] is 56%; in experiment [14], 143%; in [18] it was 78%; in [19], 66%.

Consider `CN(C)CCCn1cc(C2=C(c3c[nH]c4ccccc34)C(=O)NC2=O)c2ccccc21`, for which the residual activity is 60% in experiment [1]; 14% in [2]; 34% in experiment [3]; 6% in experiment [4]; 125% in experiment [5]; 107% in experiment [6]. Besides, the residual activity worked out at 23% in experiment [7]; 6% in [8]; 84% in experiment [10]; 88% in experiment [20]; 63% in experiment [11]; 15% in experiment [14]. The residual activity came out at 4% in [15]; 22% in experiment [16]; 5% in [17]; 114% in [18]; 84% in experiment [19].

Turning to `Nc1nc(Nc2ccc(S(N)(=O)=O)cc2)nn1C(=S)Nc1c(F)cccc1F`, the residual activity is 32% in experiment [5]; 2% in experiment [6]; 5% in experiment [7]; 2% in experiment [8]; 20% in experiment [9]; 0% in experiment [10]. Further, the residual activity came to 86% in experiment [20]; 31% in experiment [11]; 96% in [12]; 77% in [13]; 125% in experiment [14]; 95% in experiment [16]. In [17], the residual activity was found to be 95%.
